# Experimental data reported in PubChem BioAssay (NCI).
# The panel holds about 79,000 compounds, 15% with a hit somewhere; the sample as a whole holds those more often. Unmarked numbers belong to inactive results. The source made the active and inactive calls. Cut-off read from the data, not from the text of the source: active = growth inhibition above about 70%; inactive = the rest. Where a SMILES comes first, the peptide text is derived from it. The star is where a group is joined. Cbz = O=C(OCc1ccccc1)*
# Tests used:
# [1] = NCI Yeast Anticancer Drug Screen. Data for the rad50 strain (AID 155);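 note: 0% = growth of vehicle-only cultures of the same strain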; details: S. cerevisiae rad50 strain growth inhibition; at 50.0 µM; hits give high values
# Procedure, shortened: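 Compounds were tested on a yeast strain with an engineered DNA damage repair alteration; the reported value is growth inhibition normalised to vehicle treatment.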
# [2] = NCI Yeast Anticancer Drug Screen. Data for the mec2-1 strain (AID 157); details: S. cerevisiae mec2-1 strain, at 50.0 µM, hits give high values
# Procedure, shortened: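 Mutant yeast (mec2-1) grown with compound; growth inhibition relative to vehicle control reported.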
# [3] = NCI Yeast Anticancer Drug Screen. Data for the sgs1 mgt1 strain (AID 161);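 note: 0% = growth of cultures given vehicle only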; details: S. cerevisiae sgs1 mgt1 strain, at 50.0 µM, hits give high values
# Procedure, shortened: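 This yeast growth screen uses a strain with defined DNA-repair lesions; compound-treated growth is compared with vehicle-treated growth.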
# [4] = NCI Yeast Anticancer Drug Screen. Data for the cln2 rad14 strain (AID 165);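 note: 0% = growth equal to vehicle treated cultures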; details: S. cerevisiae cln2 rad14 strain, at 50.0 µM, hits give high values
# Procedure, shortened: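 Readout is yeast growth inhibition versus vehicle-treated controls, using a strain with cln2 and rad14 alterations exposed to compound.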
# [5] = NCI Yeast Anticancer Drug Screen. Data for the bub3 strain (AID 167); details: S. cerevisiae bub3 mutant strain, at 50.0 µM, hits give high values
# Procedure, shortened: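 Growth of a checkpoint-deficient yeast mutant is measured after compound exposure. Values represent inhibition relative to vehicle.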
# [6] = NCI Yeast Anticancer Drug Screen. Data for the mlh1 rad18 strain (AID 175); details: S. cerevisiae mlh1 rad18 strain growth inhibition; at 50.0 µM; hits give high values
# Procedure, shortened: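 Genetically defined yeast (DNA repair-deficient) exposed to compounds; growth inhibition determined relative to vehicle.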
Compound,growth inhibition [1],growth inhibition [2],growth inhibition [3],growth inhibition [4],growth inhibition [5],growth inhibition [6]
O=C(O)C1(Br)CC1(c1ccccc1)c1ccccc1 (centres undefined),28.2%,5.25%,3.65%,-14.1%,-0.7%,26.1%
CCCCCCCCCCC(C(=O)O)C1(C(=O)O)CCC(=O)O1 (centres undefined),-15.7%,-32.4%,-5.8%,11.4%,-9.4%,-5.25%
[O-]c1c[n+](-c2ccc3c(c2)OCO3)no1,3.2%,-3.25%,-0.25%,-16.4%,7.3%,13.7%
OCC1OC(Nc2ccc(F)cc2)C(O)C1O (centres undefined),2.95%,-10.4%,-1.3%,30.1%,-13.2%,26.2%
CCNc1nc(Cl)nc(C(Cl)(Cl)Cl)c1Cl (tested in a mixture with another compound),96.6% (active),95.1% (active),97.8% (active),74.6% (active),71% (active),95.5% (active)
Cc1nc(N)nc2ccccc12,3.15%,-25.3%,-16%,-5.8%,-7.9%,-16.1%
CN(C)C(=O)Nc1cccc(OC(=O)NC2CC2)c1,4.4%,16.9%,26.9%,-8.35%,19.8%,-4.1%
CCCCCCCCCCCCCCCCCCOCCCCCCCCCCCC,-34.8%,-15.6%,-20%,-64%,5.05%,-17.1%
COc1ccccc1OC(C)=O,-5.2%,-14.4%,-2.3%,-8.2%,-1.35%,17.9%
O=C(O)CCSc1ccccc1,25.2%,-23.4%,-13.8%,-73%,-3.45%,20.1%
CN(NC(=O)/C(=C\c1ccccc1Cl)NC(=O)c1ccccc1)c1cn[nH]c(=O)c1Cl,-13.2%,-11.8%,-16.4%,9.1%,-3.75%,-6.85%
COC(=O)C1O[C@H]1c1cccc[n+]1[O-] (mixture of isomers),-0.3%,-3.15%,5.7%,11.8%,-8.2%,-0.9%
CCC(SC)C(=O)c1ccccc1 (centres undefined),-7.55%,-11.6%,0.5%,-12.4%,-33.8%,-12.8%
NCCSCc1ccccc1Cl,-10.3%,-27.2%,-50.9%,-33.5%,-23.6%,-0.4%
CCCn1cnc2c(NN=O)ncnc21,-42%,-13.2%,-51.6%,-23.2%,-9.35%,-45.5%
CCOC(=O)CCC(NC(=O)C(CCC(=O)O)NC(=O)OCc1ccccc1)C(=O)OCC (stereo not drawn) (Cbz-Glu-Glu(OEt)-OEt; configuration not given here),26.4%,-6.25%,-1.85%,-13.4%,0.05%,0.05%
CC(=O)Nc1ccc(S(=O)(=O)N2c3ccccc3Sc3ccccc32)cc1,8.95%,-5.9%,4.95%,3.05%,-1.5%,4.2%
O/N=C/c1ccccc1O,14.9%,-19.1%,-0.3%,9.65%,-7.85%,10.2%
C[n+]1ccccc1/C=C/c1ccc([N+](=O)[O-])cc1,9%,5.8%,13.2%,-10.3%,-1.8%,6.3%
CN(C)CCNC(=O)c1cnn(C)c1[N+](=O)[O-],26.4%,8.75%,17.3%,13.2%,0%,-59.1%

Compound,growth inhibition [1],growth inhibition [2],growth inhibition [3],growth inhibition [4],growth inhibition [5],growth inhibition [6]
COc1ccc(COC(=O)Nc2ccccc2Cl)cc1,5.85%,-9.45%,-4.9%,-6.9%,17%,-6.35%
CCN(CC)CCCOC(c1ccccc1)c1ccc(Cl)cc1 (centres undefined),17.8%,16.9%,46.5%,41.9%,1.1%,26.1%
CCN(CC)CCN1c2ccccc2Sc2ccc3ccccc3c21,37.5%,0.8%,2.7%,3.4%,38.5%,58.5%
c1ccc(-c2cc(-c3cc(-c4ccccc4)n[nH]3)[nH]n2)cc1,-9.95%,-8.15%,-21.4%,-19.2%,-16.6%,-37.1%
NC(=O)C(=O)CC(=O)c1ccccc1NC1=CC(=O)C(=O)c2ccccc21,41%,29.1%,20.4%,30.4%,36.4%,37.5%
O=C(O)c1nc2ccccc2c(=O)[nH]1,-3.4%,-4.25%,-9.7%,-43.1%,-12.2%,-4.6%
CCOc1cc[n+]([O-])cc1C,-15.7%,-9.6%,1.45%,-8.2%,-3.75%,13.1%
Cc1onc(-c2c(Cl)cccc2Cl)c1C(=O)SC1=NC(C)N2C(SC(=O)c3c(-c4c(Cl)cccc4Cl)noc3C)=NC(C)N12 (centres undefined),26.6%,7.4%,11.3%,11.7%,18.6%,16.6%
CC1(C)CCC2(C)CCC3(C)C(=CCC4C5(C)CCC(O)C(C)(C)C5CCC43C)C2C1 (centres undefined),0.85%,6.3%,-10.2%,16.2%,4.25%,0.5%
COC1CCCCC(=NNC(N)=O)CCCC1 (centres undefined),-0.2%,-2.65%,-13.2%,-44.6%,-7.15%,-1.15%
O=C(Nc1ccc(N=C=S)cc1Cl)c1cc(Br)cc(Br)c1O,94.3% (active),96.7% (active),95.6% (active),97.1% (active),96.8% (active),94.7% (active)
COC(=O)/C(C#N)=C(C)/C=C/c1ccc(OC)cc1,22.6%,14%,8%,-15.6%,18.6%,22.2%
Cc1cc(C)c(CC#N)s1,-25.2%,-12.1%,-1.65%,-52.6%,-15.4%,-22.3%
Clc1ccc(CSc2nnc(SCc3ccc(Cl)c(Cl)c3)c3[nH]cnc23)cc1Cl,36.5%,6.15%,47.4%,30.6%,22.9%,3.1%
O=c1sccc2ccccc12,28.1%,25.4%,2.5%,9.4%,10.3%,1.35%
O=P(O)(O)CN1CCN(CP(=O)(O)O)CCN(CP(=O)(O)O)CCN(CP(=O)(O)O)CC1,-39.9%,-16.8%,-8.75%,12.1%,-0.05%,-19.1%
CCCNC(=S)/N=C/c1c(O)cc(C)oc1=O,-51.6%,-65.6%,-24.2%,-0.3%,-18.5%,-42.2%
CCCCCC(CC)OC(=O)Nc1cccc2ccccc12 (centres undefined),6.05%,7.2%,10.7%,-9.15%,-3.35%,0.1%
COC(=O)c1cc([N+](=O)[O-])c(Br)s1,99.3% (active),99.6% (active),99.6% (active),99.5% (active),99.3% (active),99.3% (active)
